Bioassay records: PubChem, Broad Institute
AF4-AF9 inh – blocks AF4 peptide binding to human AF9; P42568; AlphaScreen, biotin-AF4 peptide binding to FLAG-AF9; inhibition, % at 10 µM; 350,000 compounds, 0.47% hits; AID 651704;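 active = every replicate reaching a set inhibition limit, whatever the replicate mean, cut at about 25% in these data; inconclusive = mean inhibition reaches that limit but some replicates miss it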;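 also: 0% = plate neutral control median and 100% = total signal loss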
Target sequence (P42568 whole entry, looked up): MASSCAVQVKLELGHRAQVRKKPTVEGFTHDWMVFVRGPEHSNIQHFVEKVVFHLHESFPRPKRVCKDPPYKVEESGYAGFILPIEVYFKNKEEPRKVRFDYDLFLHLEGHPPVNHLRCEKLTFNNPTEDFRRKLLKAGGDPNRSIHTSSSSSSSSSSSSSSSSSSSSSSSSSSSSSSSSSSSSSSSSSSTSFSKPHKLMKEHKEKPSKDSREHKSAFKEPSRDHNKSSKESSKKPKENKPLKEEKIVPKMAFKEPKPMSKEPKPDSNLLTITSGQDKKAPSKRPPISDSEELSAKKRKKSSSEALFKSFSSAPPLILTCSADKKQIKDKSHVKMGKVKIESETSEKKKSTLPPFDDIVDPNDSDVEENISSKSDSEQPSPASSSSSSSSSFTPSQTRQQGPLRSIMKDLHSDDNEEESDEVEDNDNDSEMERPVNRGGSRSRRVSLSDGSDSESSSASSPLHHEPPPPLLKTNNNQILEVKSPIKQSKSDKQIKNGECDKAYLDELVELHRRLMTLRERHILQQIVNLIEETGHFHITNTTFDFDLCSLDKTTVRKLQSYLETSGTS
esBAF inh – blocks esBAF chromatin remodeling in mouse ES cells; Bmi1-luciferase knock-in reporter, 24 h; 100% = twice the neutral-well signal; reporter increase, % at 12.5 µM; 350,000 compounds, 2% hits; AID 602393; in the data active = activation above about 40%; inconclusive = no clear call, values can overlap the other calls;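 also: 0% = median of the plate's neutral control wells and 100% = double that signal; a rise in the Bmi1 reporter signal indicates esBAF inhibition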
MITF act – increases MITF-driven TRPM1 promoter luciferase signal; activation, % at 12.5 µM; AID 588334; SK-MEL-5 TRPM1-promoter luciferase, 24 h; % of positive control, neutral wells = 0; 300,000 compounds, 0.75% hits;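 active = mean activation of at least 80% with every replicate also reaching 80%; inconclusive = mean reaches 80% but some replicate falls short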;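 also: 0% = neutral control wells and 100% = parthenolide positive control wells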
Ecoli rRNA inh – inhibits bacterial ribosomal RNA function over humanized ribosomes; 350,000 compounds, 1.6% hits; E. coli WT GFP vs humanized-ribosome RFP mutants, fluorescence, 24 h; hits give low values; DMSO median 0, no signal -100; GFP signal change (wild-type ribosome), % (no concentration beside the values);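 active = significant combined selectivity score with lowered wild-type GFP, culture density cut under 30%, mutant RFP and density less affected; inactive = any of these conditions unmet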
Wnt act – activators of Wnt/beta-catenin signaling; activation, % at 9.35 µM; 300,000 compounds, 1.2% hits; Wnt/beta-catenin reporter cell assay, activator, plate reader; in the data active = activation above about 30%, passing the limit was not always enough; inconclusive = no clear call, values can overlap the other calls;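 also: 0% = neutral control wells and 100% = positive control wells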
An asterisk follows results filed as active; ? = inconclusive; · = no result given. Rows were chosen to be rich in hits. Some 3.7% of all compounds tested hit in one or more screens of this group.

SMILES | AF4-AF9 inh | esBAF inh | MITF act | Ecoli rRNA inh | Wnt act
Cc1ccc(C(CC(=O)N2CCCC2)c2ccccc2)c(O)c1 (stereo not given) | 1 | -2 | -5 | -26* | 0
C/C(=C\C(=S)Nc1ccccc1)Nc1ccc2ccccc2c1 | 2 | · | 14 | -18 | 52*
Cc1ccc(S(=O)(=O)Nc2ccc3c(c2)C(=O)N([C@H](C)CO)C[C@H](C)[C@@H](CN(C)C(=O)Nc2cccc4ccccc24)O3)cc1 | 7 | -6 | · | -14 | ·
CCCC(=O)Nc1ccc(C(=O)NNC(=S)NC(=O)c2cccs2)cc1 | · | -2 | -17 | · | 2
CN(C)CCCN(C(=O)c1ccc2c(c1)OCCO2)c1nc2cc3c(cc2s1)OCO3 | 5 | -8 | 19 | 11 | -1
O=C(Nc1nccs1)c1ccc(Br)o1 | · | 24 | 24 | · | ·
CCN(Cc1ccccc1)S(=O)(=O)c1ccc2c(c1)NC(=O)CS2 | 1 | -1 | 1 | -35* | -2
Cc1cc(NO)nc(-c2ccc(Br)cc2)n1 | · | 51* | 64 | · | ·
Cc1ccc(Nc2nc(-c3ccncc3)cs2)cc1 | -1 | · | 88* | 18 | 43*
Cn1c(-c2ccccc2F)cc2onc(-c3ccccc3)c2c1=O | -6 | -27 | -2 | -19 | 28
C=C(Cl)COc1ccc2c(CC)cc(=O)oc2c1 | 1 | 14 | -2 | -24* | -4
O=C1C=C(c2cc3ccccc3s2)CCC1 | · | 74* | 106* | · | 26
COc1cccc(C(=O)NCC(=O)N/N=C/c2ccc(OC(=O)c3cccs3)c(OC)c2)c1 | -59 | · | -16 | -8 | -4
O=C(Nc1ccccc1Cl)c1cc(C2CCCN(C(=O)CCc3ccccc3)C2)on1 (stereo not given) | -4 | 22 | · | -1 | -2
O=[N+]([O-])c1ccc(COc2cccc3cccnc23)cc1 | -21 | 83* | 93* | 2 | 13
Cc1ccc2c(Cl)c(C(=O)N/N=C/c3cccn3C)sc2c1 | 1 | · | 75 | -22* | 12
Cn1cc(CNC(=O)c2cc(COc3ccc4c(c3)CCCC4)on2)cn1 | 3 | 4 | 6 | -32* | 1
O=S(=O)(c1ccccc1)N1CCN=C1SCc1ccc(Cl)c(Cl)c1 | · | · | -13 | · | 4
Cc1ccccc1S(=O)(=O)N1CCCCN2[C@@H](CO)[C@@H](c3ccc(-c4ccccc4)cc3)[C@@H]2C1 | 8 | · | · | · | ·
CCCCCCc1nc2ccccc2c(=O)n1N | · | 24 | 17 | · | 2
Cc1nc2ccc(S(=O)(=O)Nc3cccc(-c4nc5cccnc5s4)c3C)cc2s1 | -4 | -9 | -5 | -1 | -6
O=C(COc1ccc2ccccc2c1Br)Nc1cccnc1 | -1 | 1 | 114* | -8 | 20
c1ccc(CSc2nnc(Cc3ccccc3)o2)cc1 | -3 | · | 73 | -31* | 22
Cc1ccc(/C=N/N=C/c2ccc(C)cc2)cc1 | -3 | 57* | -1 | 3 | 4
CCOc1ccc(C(=O)CCC(=O)NC(C)C(=O)OC)cc1 (stereo not given) | -3 | -10 | 3 | 11 | -1
SMILES | AF4-AF9 inh | esBAF inh | MITF act | Ecoli rRNA inh | Wnt act
Cc1ccc(C(=O)Nc2ccc3c(c2)CCC3)cc1S(=O)(=O)N1CCOCC1 | 4 | 62* | 26 | -29 | ?
CCCc1ccc(OCc2ccc(C(=O)N3CCCC3)o2)cc1 | 0 | 28 | · | -57 | 5
CO[C@H]1O[C@H](CO)[C@@H](OC(=O)Nc2ccccc2)[C@H](OC(=O)Nc2ccc3c(c2)OCO3)[C@@H]1OC(=O)Nc1ccc2c(c1)OCO2 | 27* | · | · | · | ·
Cc1cc(NC(=O)CSc2nc3c(cc2C#N)CCCC3)no1 | · | · | 66 | · | 41*
COc1ccc(C(CNC(=O)CCNC(=O)c2ccc(Br)cc2)N2CCOCC2)cc1 (stereo not given) | 0 | -1 | -1 | -3 | 0
O=C(Cc1ccc(Cl)cc1Cl)Nc1ccncc1 | 0 | -22 | -15 | -25* | -3
CCC(C)N(CC(=O)NCc1ccc(OC)cc1)C(=O)c1csnn1 (stereo not given) | · | 6 | 9 | · | ·
Cc1cccc(C(=O)Nc2nc3ccc(S(C)(=O)=O)cc3s2)c1 | 0 | 46* | · | 12 | -1
O=C(CN1C(=O)NC2(CCc3ccccc32)C1=O)c1ccc(F)c(F)c1 (stereo not given) | 1 | -4 | 9 | 4 | -4
COc1cccc(/C=N\NS(=O)(=O)c2ccccc2)c1OC | 1 | -3 | -6 | 7 | 0
CCOC(=O)c1c(NC(=O)COC(=O)CC(NC(C)=O)c2ccccc2)sc(C(=O)NC)c1C (stereo not given) | 2 | -4 | -2 | -2 | -3
COc1ccc(C2C(C#N)=C(SCC(=O)Nc3ccc(C)cc3)NC3=C2C(=O)CC(C)(C)C3)cc1 (stereo not given) | · | 5 | -13 | · | -6
Cc1ccc(/C=C/C(=O)NCc2cccs2)cc1 | · | 46* | 45 | · | ·
O=C(Nc1ccc(-c2nc3c(ccc4ccccc43)o2)cc1)c1ccco1 | 5 | 50* | 34 | 8 | 10
COc1ccc(CCNC(=O)c2cccc([N+](=O)[O-])c2)cc1OC | 0 | · | 4 | -1 | -1
CCCCCOC(=O)C1=C(C)NC(=O)NC1c1ccc([N+](=O)[O-])cc1 (stereo not given) | 0 | -9 | 1 | 4 | 0
O=C(CCNC(=O)c1ccc(Br)cc1)NCc1cccnc1 | -1 | -1 | 3 | 6 | 2
CCc1ccc(C(=O)CCC2CCCCC2=O)cc1 (stereo not given) | · | 34 | 89* | · | ·
COc1cc(NC(C)=O)ccc1NC(=O)c1cc2ccccc2o1 | 0 | 55* | 39 | 7 | 3
O=C(Nc1ccc(Oc2cccnc2)nc1)c1ccc(C(F)(F)F)cc1 | -3 | · | 3 | -4 | -2
